# PD-1 reverse act: activators reversing PD-1 mediated T-cell inhibition, primary screen, luminescence, primary human CD4 T cells, PD-L1 beads | CellTiter-Glo 96 h | activation, % (concentration not given with the values) | 29,000 tested, under 10 active; call rule not given here;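 further: 0% = median vehicle wells and 100% = positive control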
# MITF inh: inhibitors of MITF, primary screen, MITF inhibitor project, cell-based, luminescence. inhibition, % (test concentration not listed). TRPM1 promoter luciferase, 24 h. AID 2240, 2010. 0.28% of 37,000 active; in the data active means inhibition above about 85%; inconclusive means no clear call, values can overlap the other calls; inactive means below about 68%;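 further: human melanocyte line stably carrying TRPM1 promoter luciferase reporter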
# Hedgehog inh: Hedgehog pathway signaling inhibitors, primary screen, luminescence, Shh-LIGHT2 cells, Gli-luciferase | 2.1% of 22,000 active | Shh-LIGHT2 Gli-luciferase reporter, 30 h | inhibition, % (no concentration beside the values);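 active means mean inhibition across valid replicates above about 65%, limit read from the data; inconclusive means mean under the limit, yet half or more replicates past it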;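 further: pathway switched on by Shh-conditioned medium diluted 1 in 25 in low serum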
# NOMO-1 viab: NOMO-1 AML cell viability reduction, primary screen, STK33 inhibitor project, CellTiter-Glo luminescence | AID 2330, 2010 | inhibition, % (test concentration not listed) | 7.5% of 37,000 active | NOMO-1 AML viability, 72 h; in the data active means inhibition above about 80%; inconclusive means no clear call, values can overlap the other calls
# * marks the source's active call; other numbers are inactive results; u = inconclusive; x = not tested or not shown. Only some compounds are listed: those with a hit (about 8.1% of all), similar ones and a draw of the others.
SMILES,PD-1 reverse act,MITF inh,Hedgehog inh,NOMO-1 viab
CCc1cccc(NC(=O)CSc2c(C)n[nH]c2C)c1,0,-7,x,10
C[C@H]1CN([C@@H](C)CO)C(=O)c2cccc(NC(=O)CCCCCC(=O)Nc3ccccc3N)c2O[C@H]1CN(C)Cc1ccc(C(F)(F)F)cc1,0,35,x,100*
COc1ccc(CCn2cnc3oc(-c4ccccc4)c(-c4ccccc4)c3c2=N)cc1OC,-1,11,-9,-3
C[C@H]1CN([C@@H](C)CO)C(=O)c2cccc(NC(=O)C3CCCCC3)c2O[C@@H]1CN(C)Cc1ccc(C(F)(F)F)cc1,1,-13,-40,91*
C[C@@H]1CN([C@@H](C)CO)C(=O)c2cccc(NC(=O)C3CCCCC3)c2O[C@H]1CN(C)Cc1ccccc1,-4,29,-6,96*
CC(=O)OC[C@]12[C@H](OC(C)=O)[C@H](OC(C)=O)[C@@H]3[C@@H](OC(C)=O)[C@@]14O[C@@]3(C)COC(=O)c1cnccc1CC[C@H](C)C(=O)O[C@@]4(C)[C@@H](O)[C@H](O)[C@@H]2OC(C)=O,-3,29,-4,119*
CS(=O)(=O)N(CC(=O)Nc1ccc(F)cc1F)c1ccc(Br)cc1,0,-19,x,-4
C[C@H](CO)N1C[C@H](C)[C@H](CN(C)Cc2ccc(Cl)c(Cl)c2)Oc2ccc(NC(=O)Cc3cn(C)c4ccccc34)cc2C1=O,-2,39,-21,108*
COc1ccccc1NC(=O)Cn1cc(C(=O)C2CCCCC2)c2ccccc21,0,42,x,29
C[C@@H]1CN([C@H](C)CO)C(=O)c2cccc(NC(=O)Nc3ccc4c(c3)OCO4)c2O[C@@H]1CN(C)Cc1ccncc1,3,-4,7,-12
COc1ccc(-n2c(=S)[nH]c3cc(C(=O)NC4CCCC(C)C4C)ccc3c2=O)c(OC)c1 (stereo not given),0,38,0,87*
COC(=O)c1ccccc1NC(=O)CSc1nnc(-c2ccccc2O)n1-c1ccccc1,0,33,x,36
COc1ccc(OC)c(S(=O)(=O)N(C)CC(=O)N2CCOCC2)c1,3,-11,x,-16
Cc1c(NC(=O)COc2ccccc2Cl)cccc1C(=O)O,1,44,x,27
C[C@@H]1CN([C@H](C)CO)C(=O)Cc2cc(NC(=O)Cc3cn(C)c4ccccc34)ccc2O[C@@H]1CN(C)Cc1ccc(Oc2ccccc2)cc1,-9,21,31,116*
COc1ccc(NC(=O)C(C)Oc2ccccc2C)c([N+](=O)[O-])c1 (stereo not given),x,-17,x,14
C[C@H](CO)N1C[C@H](C)[C@H](CN(C)C(=O)NC2CCCCC2)Oc2c(NS(=O)(=O)c3ccc(Cl)cc3)cccc2C1=O,-2,15,100*,88*
COc1ccc(NC(=O)Nc2ccc3c(c2)C(=O)N([C@@H](C)CO)C[C@@H](C)[C@@H](CN(C)Cc2ccc(Oc4ccccc4)cc2)O3)cc1,-5,6,94*,117*
C[C@@H]1CCCCO[C@H](CN(C)Cc2ccc3c(c2)OCO3)[C@@H](C)CN([C@H](C)CO)C(=O)c2cc(NS(=O)(=O)c3ccc(Cl)cc3)ccc2O1,0,-1,27,87*
O=C(COc1ccccc1Cl)Nc1cccc(Oc2ccc3c(c2)C(=O)NC3=O)c1,x,-15,x,-8
CCN(CC)CC(O)Cn1c(C)c(-c2ccccc2)c2cc([N+](=O)[O-])ccc21 (stereo not given),x,-49,x,94*
C[C@H](CO)N1C[C@H](C)[C@H](CN(C)Cc2ccc(C(F)(F)F)cc2)Oc2ccc(NC(=O)Nc3ccc4c(c3)OCO4)cc2CC1=O,x,35,-26,104*
C[C@@H]1CN([C@H](C)CO)C(=O)Cc2cc(NC(=O)CCCCCC(=O)Nc3ccccc3N)ccc2O[C@H]1CN(C)Cc1ccc(-c2ccccc2)cc1,0,10,x,140*
O=C(NCc1ccco1)c1ccc(NC(=O)c2cccs2)cc1,1,-76,x,-6
N=c1oc2ccc3ccccc3c2cc1C(=O)Nc1ccccc1,0,11,4,115*
SMILES,PD-1 reverse act,MITF inh,Hedgehog inh,NOMO-1 viab
C[C@@H]1CN([C@H](C)CO)C(=O)c2cc(NS(=O)(=O)c3ccc(Cl)cc3)ccc2O[C@H]1CN(C)Cc1ccc(Cl)c(Cl)c1,-2,-13,x,19
C[C@H](CO)N1C[C@H](C)[C@H](CN(C)Cc2ccc(Oc3ccccc3)cc2)Oc2ccc(NC(=O)Nc3ccc(C(F)(F)F)cc3)cc2C1=O,-12,24,x,114*
COc1cc2cc(Oc3ccc4ccc(=O)oc4c3)c(=O)oc2cc1OC1OC(COC(=O)CC(C)(O)CC(=O)O)C(O)C(O)C1O (stereo not given),-1,-4,16,4
Cc1ccc(S(=O)(=O)N2CCC(=O)c3ccccc32)cc1,-2,32,-11,110*
COc1ccccc1NC(=O)C1CC(=O)n2c(nc3ccccc32)N1 (stereo not given),x,-8,x,3
Cc1cc(OCc2nc3ccccc3s2)ccc1NC(=O)Nc1cccc(Cl)c1,x,-13,x,107*
Cc1ccc2cc3c(nc2c1)N(c1ccccc1)CC3,1,9,x,15
COC(=O)c1ccc(C(=O)OC)c(NC(=O)CSc2nc(C)cc(C)n2)c1,1,7,x,14
Cc1cccc(OCC(=O)Nc2cccc(-c3nc4cc(Cl)ccc4o3)c2C)c1,-2,6,x,33
COC(=O)CNS(=O)(=O)c1ccccc1[N+](=O)[O-],x,5,x,112*
COc1ccc(OC)c(N(CC(=O)Nc2c(F)cccc2F)S(C)(=O)=O)c1,2,-2,x,-1
Cc1cccc(OCC(=O)Nc2cccc(-c3nc4ccccc4[nH]3)c2)c1C,0,-51,x,62
O=C(O)c1ccccc1Sc1ccccc1S(=O)(=O)NC12CC3CC(CC(C3)C1)C2,6,5,15,23
O=C(NCCCN1CCCC1=O)c1cc(-c2ccccn2)nc2ccc(Br)cc12,x,-6,x,-31
CCN(CC(=O)Nc1ccccc1)S(=O)(=O)c1ccc(F)cc1,x,-13,x,10
CC(=O)Nc1ccc(NC(=O)CN(c2ccc(Cl)c(C(F)(F)F)c2)S(C)(=O)=O)cc1,0,7,x,99*
C[C@@H]1CN([C@@H](C)CO)C(=O)c2cccc(NC(=O)C3CCOCC3)c2O[C@@H]1CN(C)Cc1ccc(C(=O)Nc2ccccc2N)cc1,-2,6,x,126*
C[C@H](CO)N1C[C@H](C)[C@H](CN(C)Cc2ccc(C(=O)Nc3ccccc3N)cc2)Oc2c(NS(=O)(=O)c3ccc(Cl)cc3)cccc2C1=O,-1,43,x,121*
C[C@H](CO)N1C[C@H](C)[C@H](CN(C)Cc2ccc(C(F)(F)F)cc2)Oc2c(NC(=O)Nc3ccc(C(F)(F)F)cc3)cccc2C1=O,-5,21,-43,110*

# Bioassay records deposited in PubChem BioAssay by Broad Institute.
